The record followed here is the supplement of paper PMC9897528.

Structures are written as SMILES. Values without a mark were called inactive.
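Also: conidia screened in RPMI 1640 medium under 5% CO2, growth read by spectrophotometer, medium with 0.5% DMSO serving as the untreated reference.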

The assay concerns Scedosporium aurantiacum CBS 136046. Put plainly: growth inhibition relative to DMSO control (OD600); higher = more antifungal activity, active = 80 or more; extreme values may be limits of the assay. The settings on record: 5 µM; 72 h; 37 °C.
In the case of `CC[C@H](CO)Nc1nc(NCc2ccccc2)c2ncn(C(C)C)c2n1`, the growth inhibition is 10%.
The figure for `CCC(C)n1ncn(-c2ccc(N3CCN(c4ccc(OCC5COC(Cn6cncn6)(c6ccc(Cl)cc6Cl)O5)cc4)CC3)cc2)c1=O` (stereo not given) is 57.2%.
As to `CC[C@@H]1C(=O)OC[C@@H]1Cc1cncn1C`, the growth inhibition is 0%.
Turning to `C/C(=N\NC(=O)C1CC1c1ccccc1)c1ccc(NC(=O)c2ccco2)cc1` (stereo not given), the growth inhibition was 1.06%.
The figure for `CCCCCc1ccc(C(=O)NCCn2cc(CCCCCc3c[nH]c(N)n3)nn2)cc1` is 46%; for `Nc1cnn(C2OC(CO)C(O)C2O)c(=O)n1` (stereo not given) it is 8.41%.
Turning to `Cc1ccc(S(=O)(=O)Nc2cccc3cccnc23)cc1`, the growth inhibition was 42.5%.
With `O=C(O)CCNC(=O)c1ccccc1` the figure was 36.7%; with `O=C(c1ccccc1)N1CCN(c2ccccc2NC(=O)C(Cl)(Cl)Cl)CC1`, 33.8%; with `OC1O[C@H](CSc2ccc(F)cc2)[C@@H](O)[C@H]1O` (stereo not given in full), 16.7%.
As to `CC(C)=CCC/C(C)=C/CNCCNC1C2CC3CC(C2)CC1C3` (stereo not given), the growth inhibition was 61.4%.
Turning to `Cc1cccc(CC(=O)N[C@H]2CCOC2=O)c1`, the growth inhibition is 16.6%.
Turning to `CCOc1ccc(C(=O)NCCc2ccccc2)cc1`, the growth inhibition is 33.4%.
With `CCOC(=O)Nc1cc(NC(C)CC(C)CN(CC)CC)c2nc(-c3ccccc3)c(-c3ccccc3)nc2n1` (stereo not given), the growth inhibition is 36.4%.
The figure for `O=C(Nc1cccc(C2=NCCN2)c1)c1ccc(-c2ccc(C(=O)Nc3cccc(C4=NCCN4)c3)cc2)cc1` is 1.73%.
